Laboratory results taken from the supplement of paper PMC10338343.
± gives the standard deviation.

Columns and labels:
[1] = system: MILI (PIWIL2) piRISC loaded with piRNA #1 (26 nt); assay: pre-steady-state target cleavage rate (min^-1); guide: piRNA #1 5'p-UGAGGUAGUAGGUUGUAUAGUAUCCA; higher = faster piRNA-guided slicing of the target; conditions: auxiliary factor: 500 nM mouse GTSF1;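 note: 1 nM active piRISC with 0.1 nM target library at 33 °C single turnover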
Outline: (§1)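 For Cleave-'n-Seq, a transcribed, DNA-blocked target RNA library […] met 1 nM active affinity-purified piRISC with one synthetic guide at 33 °C for 0–8 or 0–960 min in HEPES–potassium acetate buffer, with or without 500 nM GTSF1 partner protein. Uncleaved targets were sequenced and normalised to depth and weakly complementary targets, with three trials pooled and k3 capped at 0.0001 min^-1. A burst-and-steady-state fit supplied the pre-steady-state cleavage rate.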

[2] = system: EfPiwi piRISC loaded with piRNA #1 (26 nt); assay: pre-steady-state target cleavage rate (min^-1); auxiliary factor: 500 nM Ephydatia muelleri Gtsf1; guide: piRNA #1 5'p-UGAGGUAGUAGGUUGUAUAGUAUCCA; MIWI and MILI are mouse PIWI proteins and EfPiwi is from a freshwater sponge; tags in brackets are library labels; higher = faster piRNA-guided slicing of the target
Outline: as §1

Sequence	pre-steady-state target cleavage rate [1]	pre-steady-state target cleavage rate [2]
GGAGACCUAUCUAUACAACCUACUACCUACA	0.0858 ± 0.015	0.00445 ± 0.0039
GGAGACGAUACUAUACUACCUUCUACCUCA	0.025 ± 0.0053	0.00418 ± 0.0025
GGAGAGGAUACUAAACAACGUACUACCUCA	0.013 ± 0.0022	0.00367 ± 0.002
GGAGACCUUUCUAUACAACCUACUACCUGA	0.0728 ± 0.013	0.0049 ± 0.0044
GGAGACCAUACUAGUACAACCUACUACCUCA	0.089 ± 0.011	0.00796 ± 0.0044
GGAGUGCAUACUAUACAACCUACAACCUCA	0.0916 ± 0.01	0.00301 ± 0.0024
GGAGAGGAUAGUAUACAACCUACAACCUCA	0.037 ± 0.0093	0.00249 ± 0.0021
GGAGAGGAUUACUAUACAACCUACUACCUCA	0.132 ± 0.0095	0.0829 ± 0.03
GGAGAGGAAACUAUACAAGCUACUACCUCA	0.179 ± 0.031	0.00403 ± 0.0014
GGAGACGAUACUAUACAACGAACUACCUCA	0.00414 ± 0.0015	0.00251 ± 0.0024
GGAGACCUAACUAUACAACCUACUACCUA	0.0998 ± 0.021	0.0706 ± 0.025
GGAGAGGAUACUAUUCAACGUACUACCUCA	0.0162 ± 0.0029	0.00415 ± 0.0012
GGAGAGGAUACUAUACAACGUUCUACCUCA	0.00213 ± 0.0019	0.00409 ± 0.0022
GGAGAGCAUACUAUACAACGUACUACCUCA	0.0213 ± 0.003	0.00394 ± 0.0014
GGAGUGGAUUCUAUACUACCUACUACCUCA	0.155 ± 0.0078	0.00505 ± 0.0034
GGAGACCAUACAAUACUACCUACUACCUCA	0.158 ± 0.019	0.00374 ± 0.0037
GGAGAGGAUACUAUACAACCUACUAACCUCA	0.159 ± 0.016	0.00574 ± 0.0027
GGAGUCGAUACUAUACAAGCUACUACCUCA	0.142 ± 0.011	0.00581 ± 0.0024
GGAGACGAUACAAUACAUCCUACUACCUCA	0.312 ± 0.016	0.00286 ± 0.0019
GGAGUCGAUACUAUACAACCUAGUACCUCA	0.0166 ± 0.0031	0.00334 ± 0.0014
GGAGACGAUACUAUACAACCUACUACUUCA	0.162 ± 0.013	0.00983 ± 0.0039
GGAGACCUAACUAUACAACCUACGACCUCA	0.129 ± 0.027	0.00261 ± 0.0025
GGAGACCAUACUAUACAACCUACUUCCUGA	0.0889 ± 0.02	0.00388 ± 0.0027
GGAGACCAUACUAUAUAACCUACUACCUCA	0.155 ± 0.016	0.00757 ± 0.0042
GGAGACCAUACUAUACCAACCUACUACCUCA	0.0299 ± 0.0075	0.00761 ± 0.0031
GGAGUGGGUACUAUACAACCUACUACCUCA	0.148 ± 0.01	0.00924 ± 0.0037
GGAGACCUAUCUACACAACCUACUACCUCA	0.072 ± 0.0099	0.00358 ± 0.0034

Sequence	pre-steady-state target cleavage rate [1]	pre-steady-state target cleavage rate [2]
GGAGACCAUACUAUACAACGUACAACCUCA	0.0214 ± 0.0035	0.00296 ± 0.0025
GGAGACCUAACUAUACAACCUACUACGUCA	0.0415 ± 0.014	0.00274 ± 0.0023
GGAGAGGAUACUAUAGAAGCUACUACCUCA	0.0647 ± 0.0095	0.00238 ± 0.0021
GGAGUGGAUACUAUAGAACCUACUACCUCA	0.178 ± 0.0098	0.00377 ± 0.0019
GGAGAGGAUACAUACAACCUACUACCUCA	0.137 ± 0.016	0.0103 ± 0.005
GGAGUGGAUACUAUACAUGGAUGAUGGAGA [g14:g26:cont:t1A]	< 0.0001	< 0.0001
GGAGAGAUACUAUACAACCUACUACCUCA	0.202 ± 0.017	0.121 ± 0.054
GGAGACGUAACUAUACAACCUACUACCUCA	0.166 ± 0.018	0.0248 ± 0.0098
GGAGUGGAAACUAUACAACCUUCUACCUCA	0.00517 ± 0.0028	0.00484 ± 0.0029
GGAGAGGAACUAUACAACCUACUACCUCA	0.167 ± 0.013	0.00746 ± 0.0049
GGAGAGGAUUCUAUACAACCAACUACCUCA	0.00507 ± 0.0028	0.00361 ± 0.0027
GGAGACCUUACUAUACAACCUACUACCGUCA	0.132 ± 0.02	0.0112 ± 0.0047
GGAGUGGAUAGUUUACAACCUACUACCUCA	0.11 ± 0.0082	0.00446 ± 0.0033
GGAGUGGAUACUAUACAACCUACUACCUGCA	0.109 ± 0.012	0.00841 ± 0.0028
GGAGUGCAUACUAUACAACGUACUACCUCA	0.0301 ± 0.0044	0.00739 ± 0.0027
GGAGACCUUACUAUACAACCUACUCCCUCA	0.0992 ± 0.015	0.00342 ± 0.0031
GGAGACGAUACUAUACAAGCUUCUACCUCA	0.0442 ± 0.0052	0.0034 ± 0.0019
GGAGUGGAUACUAUACUAGCUACUACCUCA	0.158 ± 0.011	0.0081 ± 0.0031
GGAGACGAUACUAUACAACCUAUACCUCA	0.0145 ± 0.0044	0.00289 ± 0.0018
GGAGAGGUUACUAUUCAACCUACUACCUCA	0.164 ± 0.0098	0.00359 ± 0.0029
GGAGACCUAACUAAACAACCUACUACCUCA	0.0743 ± 0.017	0.00631 ± 0.0031
GGAGACCUUACUAUACAACGUACUACCUGA	0.0102 ± 0.0027	0.00475 ± 0.0042
GGAGUGGAUCUAUACAACCUACUACCUCA	0.155 ± 0.011	0.0612 ± 0.029
GGAGUGGUUACUAUACAACCUACUACCUCA	0.186 ± 0.0089	0.00957 ± 0.004
GGAGACGAUACUGAUACAACCUACUACCUCA	0.203 ± 0.018	0.00712 ± 0.0036
GGAGACCUUAGCUAUACAACCUACUACCUCA	0.112 ± 0.015	0.0684 ± 0.027
GGAGACCUAACUAUACAACCUACUACGACA	0.118 ± 0.037	0.00325 ± 0.0029
